Data: PubChem BioAssay AID748 (Sanford-Burnham Center for Chemical Genomics, 2007)
Screen size: about 96,000 compounds; about 100 (0.1%) were called active.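 The calls were made as follows: active = displacement above 50% at 20 µM plus a fluorescence interference ratio under 1.5; inactive = the rest.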 Shown is part of a subset that was picked to be rich in actives. Potency and affinity values are given separately.

The compounds below were run against Bcl-2-like protein 10 (Homo sapiens) (UniProt Q9HD36) (assay: displacers of TR3 peptide from Bcl-B, primary screen, selectivity assay for Bfl-1 inhibitor project, biochemical, fluorescence polarization, FITC-TR3 peptide (AID 748;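 also: plate controls were wells without compound for no effect and wells lacking Bcl-B protein for full effect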)). Details: FP displacement of FITC-TR3 peptide from Bcl-B; at 20 µM; hits give high values.

displacement, active:
Cc1c(N2C(=O)c3ccc4c5c(ccc(c35)C2=O)CC4)c(=O)n(-c2ccccc2)n1C 112%

displacement, inactive:
CC1(C)CC(=O)C2=C(C1)c1c(ccc3ccccc13)NC2c1ccco1 (stereo unspecified) -4.8%, Cc1nn(Cc2cccc(C(=O)Nc3ccn(Cc4ccccc4)n3)c2)c(C)c1[N+](=O)[O-] 3.7%, COc1ccc(C2Nc3ccccc3C(=O)N2c2ccc(C)cc2)cc1Cn1nc(C)c([N+](=O)[O-])c1C (stereo unspecified) 8.3%, O=C1NC2(CCCCC2)NN1c1ccccc1 -5.6%, O=c1c(-c2ccccc2)coc2c(CN3CCCC3)c(O)ccc12 0.4%, CCCn1c(SCC(=O)NCCc2ccc(OC)c(OC)c2)nc2c1c(=O)n(C)c(=O)n2C -14.2%, CC(C)CN(C(=O)COC(=O)c1cc2ccccc2oc1=O)C1CCS(=O)(=O)C1 (stereo unspecified) -8.2%, CC(=O)Nc1nnc(SCC(=O)NCCOc2ccccc2)s1 -9.4%, CC(SCCc1ccccn1)C(=O)O (stereo unspecified) -2%, Cn1c(N2CCN(C(=O)NCc3ccccc3)CC2)nc2ccccc21 6.9%, CC(CC(=O)N1CCc2ccccc21)c1ccccc1 (stereo unspecified) 6.2%, Cc1ccccc1C1CC(=O)NC2=C1C(=O)CCC2 (stereo unspecified) -1.2%, CCOC(=O)c1nc2sc3c(c2c(=O)[nH]1)CCCC3 -2.6%, O=C(COC(=O)CCOc1ccccc1)Nc1ccc(Cl)cn1 16%, COc1ccc(NC(=O)C2CCCN(c3c4c(nc5ncnn35)CCC4)C2)cc1 (stereo unspecified) -4.1%, CC(C)c1cc(=O)oc2c3c4c(cc12)CCCN4CCC3 59.5%, Cc1cc(C)cc(NC(=O)Cn2cc3c(n2)CCCCC3)c1 2.8%, CCOC(=O)C1=C(O)/C(=C/N(C)C)N=C1C -3.9%, O=C(CSc1nnc2c3ccccc3c3ccccc3c2n1)Nc1ccccc1 -29.6%, O=C1CCC2(C(=O)O)Sc3ccccc3N12 (stereo unspecified) -5.3%, COc1cc(C2CC(=O)NC3=C2C(=O)CC(C)(C)C3)cc(OC)c1O (stereo unspecified) -3.3%, O=C(NCc1ccncc1)C1CCCCC1 -9%, CCOCCCNC(=O)C1CCN(C(=O)N(C)C)CC1 3.4%, NC(=O)NC(CC(=O)OCC(=O)NC(=O)NCc1ccco1)c1ccc(Cl)cc1 (stereo unspecified) 0.6%, Cc1csc(NC(=O)CSc2nnc(Cn3c(=O)sc4ccccc43)n2-c2ccccc2)n1 -8.5%, CCCc1nnc(NC(=O)CCC(=O)N2CCN(CCOc3ccc(C)cc3)CC2)s1 1.6%, CS(=O)(=O)Nc1ccccc1C(=O)Nc1ccc2c(c1)OCCO2 -6.4%, Cc1ccc(-n2c(SCC(=O)N3CCCC3)nc3c(c2=O)SCC3)cc1 1%, Cc1ccc(C(C(=O)NCc2ccco2)N(C(=O)Cn2nnc3ccccc32)c2ccccc2)o1 (stereo unspecified) 2.5%, CCCC(=O)N1CCc2cc(-c3nc(N)sc3C)ccc21 0.7%, CCOC(=O)N1CCC(NC(=O)C2CCCN(C(=O)N3CCOc4ccccc43)C2)CC1 (stereo unspecified) 3.1%, Cc1c(N2C(=O)c3cccc4cccc(c34)C2=O)c(=O)n(-c2ccccc2)n1C -13.8%, COc1ccc2c(c1)c(=O)oc1cc(OCC(=O)NC3CC3)ccc12 -27.3%, O=C(OC1CCCCC1)c1ccc(NC(=O)C2CCCCC2)cc1 6.4%, Nc1csnc1C(=O)O 1.9%, COC(=O)[C@H](Cc1ccccc1)NC(=O)NCc1ccc(S(N)(=O)=O)cc1 3%, Cc1ccc(C)n1-c1ccc(C(=O)O)cc1 42.6%, COc1ccc(C(=O)N2CCOCC2)cc1Br -9.8%, CC(C)CN(C(=O)COC(=O)c1ccc2c(c1)NC(=O)CS2)C1CCS(=O)(=O)C1 (stereo unspecified) 8.5%, CCn1c(Cn2nnc(-c3ccccc3)n2)nnc1SCC(=O)Nc1ccc(N(C)C)cc1 4.2%, COC(=O)c1ccccc1NC(=O)c1noc2c1CCCC2 -7.7%, O=C(O)c1cnn2c(C(F)(F)F)cc(-c3ccco3)nc12 35.7%, O=C(Nc1ccc(N2CCCCC2)cc1)c1cccnc1Cl -16.3%, CCc1cn(S(=O)(=O)c2ccccc2OC)nc1N -3.2%, CCN(CCO)c1ccc(-n2c(N)c(C(=O)OC)c3nc4ccccc4nc32)cc1 12.6%, CCc1c(C)nc2[nH]nc(-c3ccccc3)n2c1=O 3.2%, COc1ccc(OCC(=O)N/N=C/c2ccc(O[C@@H]3O[C@H](CO)[C@@H](O)[C@H](O)[C@H]3O)cc2)cc1 -3.2%, CN(C)S(=O)(=O)N(Cc1ccc(Br)cc1)c1ccccc1 0%, CC1(C)OC(=O)C2(Cc3ccccc3N3CCCCC32)C(=O)O1 (stereo unspecified) 3.5%, O=C(O)c1cn[nH]c1-n1cnnn1 0.2%, O=C(CNC(=O)c1ccco1)NCC(=O)OCc1ccccc1Br -3.7%, O=C1CC(Cc2ccccc2)C(=O)N1Cc1ccco1 (stereo unspecified) 0%, COc1ccc(Nc2nc(N3CCCCC3)c3ccccc3n2)cc1 6.9%, C=CCN1C(=O)CS/C1=N/c1nccs1 1.8%, O=C(CN1C(=O)C2CCCCC2C1=O)Nc1nc(-c2ccccn2)cs1 (stereo unspecified) -3.3%, O=C(N1CCOCC1)N1CCN(c2nc(-c3ccccc3)cs2)CC1 -0.8%, CSc1nnc2n(Cc3ccccc3)c(=O)c3c4c(sc3n12)COC(C(C)C)C4 (stereo unspecified) 1.6%, Nc1cc(C(=O)O)ccc1N1CCCCCC1 7%, Cc1nc(NC(=O)COC(=O)C(NC(=O)c2ccco2)C(C)C)c(Cl)cc1Cl (stereo unspecified) 24.3%, CCn1c(SCC(=O)N2CCOCC2)nc2sc3c(c2c1=O)CCCC3 4%
